# The supplement of paper PMC11732987, “Enantioselective OTUD7B fragment discovery through chemoproteomics screening and high-throughput optimisation” (Communications Chemistry, 2025)
# A number with no mark means an inactive call.
# Legend:
# Test in all cases: log2 ratio of Biotin-Ahx-Ub-VS probe labelling (fragment/DMSO); higher = less target engagement (more negative = stronger competition), active = hit call of the paper (q ≤ 0.05, log2 ratio ≤ -1)
# Details in all cases: compound concentration: 200 uM; treatment time: 3 h
# OTUD6B = biological target: T1, OTUD6B (UniProt Q8N6M0)
# T1 sequence (whole entry): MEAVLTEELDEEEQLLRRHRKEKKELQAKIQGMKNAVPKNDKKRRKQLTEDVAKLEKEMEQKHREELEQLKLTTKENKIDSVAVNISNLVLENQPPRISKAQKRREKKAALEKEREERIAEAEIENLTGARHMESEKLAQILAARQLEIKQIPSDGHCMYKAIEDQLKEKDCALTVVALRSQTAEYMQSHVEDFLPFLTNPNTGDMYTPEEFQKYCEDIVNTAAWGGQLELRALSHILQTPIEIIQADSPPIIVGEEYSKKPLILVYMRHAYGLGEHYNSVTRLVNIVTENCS
# Method in brief: (§1)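 Using Biotin-Ahx-Ub-VS at 0.5 µM final for 1 h, DUBs were labelled in HEK293T lysate (495 µg per sample) that had first been treated in triplicate with fragment at 200 µM or vehicle for 3 h. NeutrAvidin enrichment, LysC and trypsin digestion and diaPASEF LC-MS/MS followed. Spectronaut label-free quantities were global-median-normalised. Values are average log2 fragment/vehicle ratios by unpaired t-test, using proteins with ≥2 unique peptides.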
# OTUD7B = biological target: T2, OTUD7B (UniProt Q6GQQ9)
# T2 sequence (whole entry): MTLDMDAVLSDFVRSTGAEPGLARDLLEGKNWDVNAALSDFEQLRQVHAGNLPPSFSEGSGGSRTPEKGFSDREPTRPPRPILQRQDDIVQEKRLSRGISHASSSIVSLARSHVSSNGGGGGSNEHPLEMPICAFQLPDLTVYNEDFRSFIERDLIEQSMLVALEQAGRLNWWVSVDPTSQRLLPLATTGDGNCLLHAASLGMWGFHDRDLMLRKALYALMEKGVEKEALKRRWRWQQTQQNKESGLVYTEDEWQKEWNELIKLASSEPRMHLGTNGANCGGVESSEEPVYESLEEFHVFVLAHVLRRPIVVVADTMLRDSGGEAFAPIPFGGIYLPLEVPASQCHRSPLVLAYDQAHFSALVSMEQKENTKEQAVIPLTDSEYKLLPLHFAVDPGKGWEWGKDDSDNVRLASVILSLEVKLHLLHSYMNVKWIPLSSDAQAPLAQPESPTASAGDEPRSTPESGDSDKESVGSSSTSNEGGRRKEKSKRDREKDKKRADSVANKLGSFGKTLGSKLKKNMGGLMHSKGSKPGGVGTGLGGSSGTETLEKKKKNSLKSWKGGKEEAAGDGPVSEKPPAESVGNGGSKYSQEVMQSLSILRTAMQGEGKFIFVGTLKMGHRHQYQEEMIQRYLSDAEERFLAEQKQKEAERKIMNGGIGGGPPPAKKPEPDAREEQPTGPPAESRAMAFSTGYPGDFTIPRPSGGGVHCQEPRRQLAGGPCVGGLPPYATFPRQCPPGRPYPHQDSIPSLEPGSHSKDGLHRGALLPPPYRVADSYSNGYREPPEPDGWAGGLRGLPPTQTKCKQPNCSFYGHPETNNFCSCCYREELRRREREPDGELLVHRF
# Method in brief: as §1
# PRPF8 = PRPF8 (UniProt Q6P2Q9)
# Method in brief: as §1
# PSMD7 = biological target: T3, PSMD7 (UniProt P51665)
# T3 sequence (whole entry): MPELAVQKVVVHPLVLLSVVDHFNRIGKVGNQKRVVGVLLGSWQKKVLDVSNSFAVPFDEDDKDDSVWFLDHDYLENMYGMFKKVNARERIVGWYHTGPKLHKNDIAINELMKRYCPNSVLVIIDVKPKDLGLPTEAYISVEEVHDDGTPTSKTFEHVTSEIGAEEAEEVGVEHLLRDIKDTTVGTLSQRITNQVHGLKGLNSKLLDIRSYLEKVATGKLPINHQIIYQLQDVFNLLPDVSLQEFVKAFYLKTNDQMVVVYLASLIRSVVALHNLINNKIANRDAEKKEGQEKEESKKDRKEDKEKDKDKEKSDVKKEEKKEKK
# Method in brief: as §1
# UCHL1 = UCHL1 (UniProt P09936)
# Sequence of UCHL1 (P09936 whole entry, looked up): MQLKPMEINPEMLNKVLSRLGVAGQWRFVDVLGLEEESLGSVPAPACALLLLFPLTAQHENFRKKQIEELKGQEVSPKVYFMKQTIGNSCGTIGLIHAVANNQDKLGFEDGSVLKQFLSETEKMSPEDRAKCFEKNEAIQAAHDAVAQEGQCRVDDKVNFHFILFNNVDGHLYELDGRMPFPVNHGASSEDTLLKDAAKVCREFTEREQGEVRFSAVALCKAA
# Method in brief: as §1
# UCHL3 = biological target: T4, UCHL3 (UniProt P15374)
# T4 sequence (whole entry): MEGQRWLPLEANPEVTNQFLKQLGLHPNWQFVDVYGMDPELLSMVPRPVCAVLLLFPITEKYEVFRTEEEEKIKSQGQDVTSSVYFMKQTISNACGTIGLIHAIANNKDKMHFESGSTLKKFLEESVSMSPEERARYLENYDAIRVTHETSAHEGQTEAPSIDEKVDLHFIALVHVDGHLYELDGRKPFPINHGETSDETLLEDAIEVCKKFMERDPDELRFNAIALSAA
# Method in brief: as §1
# UCHL5 = biological target: T5, UCHL5 (UniProt Q9Y5K5)
# T5 sequence (whole entry): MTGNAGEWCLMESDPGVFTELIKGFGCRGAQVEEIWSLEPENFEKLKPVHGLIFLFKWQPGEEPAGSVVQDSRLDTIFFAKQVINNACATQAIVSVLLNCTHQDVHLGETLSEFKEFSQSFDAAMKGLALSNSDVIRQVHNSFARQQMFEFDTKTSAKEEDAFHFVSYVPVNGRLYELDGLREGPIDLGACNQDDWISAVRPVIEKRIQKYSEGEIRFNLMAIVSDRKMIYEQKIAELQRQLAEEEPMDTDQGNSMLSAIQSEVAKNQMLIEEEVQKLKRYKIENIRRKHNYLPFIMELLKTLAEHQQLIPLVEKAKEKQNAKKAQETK
# Method in brief: as §1
# USP10 = USP10 (UniProt Q14694)
# Sequence of USP10 (Q14694 whole entry): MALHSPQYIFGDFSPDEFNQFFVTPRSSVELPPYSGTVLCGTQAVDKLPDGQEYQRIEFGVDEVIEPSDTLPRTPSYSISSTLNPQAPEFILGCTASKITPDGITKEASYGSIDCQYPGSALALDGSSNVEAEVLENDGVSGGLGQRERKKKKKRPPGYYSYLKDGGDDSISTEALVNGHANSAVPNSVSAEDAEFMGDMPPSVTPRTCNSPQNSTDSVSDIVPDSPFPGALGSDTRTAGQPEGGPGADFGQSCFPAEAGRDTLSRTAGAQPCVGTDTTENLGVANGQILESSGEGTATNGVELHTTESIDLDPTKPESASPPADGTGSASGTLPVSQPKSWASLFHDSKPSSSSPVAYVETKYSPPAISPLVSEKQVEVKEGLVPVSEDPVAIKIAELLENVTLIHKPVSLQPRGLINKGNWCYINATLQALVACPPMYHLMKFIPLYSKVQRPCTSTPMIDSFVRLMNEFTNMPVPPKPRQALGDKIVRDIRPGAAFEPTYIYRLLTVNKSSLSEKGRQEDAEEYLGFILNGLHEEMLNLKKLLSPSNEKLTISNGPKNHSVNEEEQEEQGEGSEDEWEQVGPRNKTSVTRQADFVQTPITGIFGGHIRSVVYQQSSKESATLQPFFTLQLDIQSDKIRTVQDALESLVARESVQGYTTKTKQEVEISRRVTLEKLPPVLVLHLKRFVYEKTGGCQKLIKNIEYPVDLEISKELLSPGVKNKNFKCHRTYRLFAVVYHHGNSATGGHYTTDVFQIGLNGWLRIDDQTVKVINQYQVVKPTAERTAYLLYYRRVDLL
# Method in brief: as §1
# USP15 = biological target: T6, USP15 (UniProt Q9Y4E8)
# T6 sequence (whole entry): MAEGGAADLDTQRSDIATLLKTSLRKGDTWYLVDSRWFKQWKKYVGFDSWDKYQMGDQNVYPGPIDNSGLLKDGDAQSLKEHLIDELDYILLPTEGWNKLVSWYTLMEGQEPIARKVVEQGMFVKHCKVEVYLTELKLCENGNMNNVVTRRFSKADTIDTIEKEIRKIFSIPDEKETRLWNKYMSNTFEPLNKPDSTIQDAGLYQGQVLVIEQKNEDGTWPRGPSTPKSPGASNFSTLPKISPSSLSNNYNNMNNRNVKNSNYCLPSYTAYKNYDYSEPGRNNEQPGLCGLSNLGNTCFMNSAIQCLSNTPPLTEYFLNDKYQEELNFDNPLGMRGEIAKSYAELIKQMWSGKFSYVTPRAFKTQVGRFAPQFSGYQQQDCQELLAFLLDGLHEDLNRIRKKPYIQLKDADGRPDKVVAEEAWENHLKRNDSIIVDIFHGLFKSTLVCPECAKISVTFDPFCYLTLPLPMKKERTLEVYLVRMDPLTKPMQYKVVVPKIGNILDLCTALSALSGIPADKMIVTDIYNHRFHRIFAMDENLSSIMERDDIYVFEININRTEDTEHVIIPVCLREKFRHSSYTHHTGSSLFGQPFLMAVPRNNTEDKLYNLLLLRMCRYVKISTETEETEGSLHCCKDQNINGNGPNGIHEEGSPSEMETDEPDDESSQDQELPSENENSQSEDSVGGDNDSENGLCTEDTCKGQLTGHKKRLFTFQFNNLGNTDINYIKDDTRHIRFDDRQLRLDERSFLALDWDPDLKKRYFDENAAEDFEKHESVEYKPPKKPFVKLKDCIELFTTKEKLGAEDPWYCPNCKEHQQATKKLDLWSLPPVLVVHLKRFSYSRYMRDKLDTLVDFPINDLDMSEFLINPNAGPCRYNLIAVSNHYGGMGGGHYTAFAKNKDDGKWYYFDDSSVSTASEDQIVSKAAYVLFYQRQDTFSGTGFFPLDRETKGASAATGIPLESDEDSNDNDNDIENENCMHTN
# Method in brief: as §1
# USP16 = USP16 (UniProt Q9Y5T5)
# Sequence of USP16 (Q9Y5T5 whole entry, looked up): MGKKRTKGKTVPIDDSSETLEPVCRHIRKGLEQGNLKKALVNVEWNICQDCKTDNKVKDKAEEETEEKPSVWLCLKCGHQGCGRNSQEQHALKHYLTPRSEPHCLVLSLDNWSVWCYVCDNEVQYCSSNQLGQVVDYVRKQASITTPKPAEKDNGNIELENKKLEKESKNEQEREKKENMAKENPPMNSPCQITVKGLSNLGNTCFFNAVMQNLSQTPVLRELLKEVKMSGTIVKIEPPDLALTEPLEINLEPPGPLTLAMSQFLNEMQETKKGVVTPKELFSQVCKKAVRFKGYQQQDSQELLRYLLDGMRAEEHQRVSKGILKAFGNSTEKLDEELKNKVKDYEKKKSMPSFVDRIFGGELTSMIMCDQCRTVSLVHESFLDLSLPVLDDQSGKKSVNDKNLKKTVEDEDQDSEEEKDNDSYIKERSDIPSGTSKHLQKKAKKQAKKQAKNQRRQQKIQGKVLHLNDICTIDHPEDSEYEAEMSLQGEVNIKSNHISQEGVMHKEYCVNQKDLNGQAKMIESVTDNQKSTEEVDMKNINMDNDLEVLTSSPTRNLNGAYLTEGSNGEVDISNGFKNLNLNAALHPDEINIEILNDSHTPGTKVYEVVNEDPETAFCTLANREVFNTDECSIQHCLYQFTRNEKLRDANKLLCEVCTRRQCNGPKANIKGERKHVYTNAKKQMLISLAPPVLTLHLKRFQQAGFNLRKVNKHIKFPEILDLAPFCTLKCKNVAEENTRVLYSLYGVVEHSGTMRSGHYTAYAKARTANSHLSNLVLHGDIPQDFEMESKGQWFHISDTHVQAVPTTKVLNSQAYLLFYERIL
# Method in brief: as §1
smiles,measurement,setting,value
Cl.Cn1c(CNC(=O)CCl)nc2cccnc21,log2 ratio of Biotin-Ahx-Ub-VS probe labelling,OTUD6B,-0.213
same,log2 ratio of Biotin-Ahx-Ub-VS probe labelling,OTUD7B,-0.356
same,log2 ratio of Biotin-Ahx-Ub-VS probe labelling,PRPF8,-0.144
same,log2 ratio of Biotin-Ahx-Ub-VS probe labelling,PSMD7,-0.0899
same,log2 ratio of Biotin-Ahx-Ub-VS probe labelling,UCHL1,-1.17 (active)
same,log2 ratio of Biotin-Ahx-Ub-VS probe labelling,UCHL3,0.177
same,log2 ratio of Biotin-Ahx-Ub-VS probe labelling,UCHL5,-0.302
same,log2 ratio of Biotin-Ahx-Ub-VS probe labelling,USP10,-0.0558
same,log2 ratio of Biotin-Ahx-Ub-VS probe labelling,USP15,-0.177
same,log2 ratio of Biotin-Ahx-Ub-VS probe labelling,USP16,-0.246
